Sampled rows, rich in hits. Any-hit rate of the full collection: about 12%.
L3MBTL1 inh: inhibitors of human L3MBTL1; 230,000 tested, 0.66% active; Potency, µM (titrated, usually from 57.1 µM), usual class: inhibitors; AlphaScreen L3MBTL1–H3K9me1 peptide binding; note: nearly all actives have a fitted effect of over 60% in size
Target sequence (Q9Y468 whole entry, looked up): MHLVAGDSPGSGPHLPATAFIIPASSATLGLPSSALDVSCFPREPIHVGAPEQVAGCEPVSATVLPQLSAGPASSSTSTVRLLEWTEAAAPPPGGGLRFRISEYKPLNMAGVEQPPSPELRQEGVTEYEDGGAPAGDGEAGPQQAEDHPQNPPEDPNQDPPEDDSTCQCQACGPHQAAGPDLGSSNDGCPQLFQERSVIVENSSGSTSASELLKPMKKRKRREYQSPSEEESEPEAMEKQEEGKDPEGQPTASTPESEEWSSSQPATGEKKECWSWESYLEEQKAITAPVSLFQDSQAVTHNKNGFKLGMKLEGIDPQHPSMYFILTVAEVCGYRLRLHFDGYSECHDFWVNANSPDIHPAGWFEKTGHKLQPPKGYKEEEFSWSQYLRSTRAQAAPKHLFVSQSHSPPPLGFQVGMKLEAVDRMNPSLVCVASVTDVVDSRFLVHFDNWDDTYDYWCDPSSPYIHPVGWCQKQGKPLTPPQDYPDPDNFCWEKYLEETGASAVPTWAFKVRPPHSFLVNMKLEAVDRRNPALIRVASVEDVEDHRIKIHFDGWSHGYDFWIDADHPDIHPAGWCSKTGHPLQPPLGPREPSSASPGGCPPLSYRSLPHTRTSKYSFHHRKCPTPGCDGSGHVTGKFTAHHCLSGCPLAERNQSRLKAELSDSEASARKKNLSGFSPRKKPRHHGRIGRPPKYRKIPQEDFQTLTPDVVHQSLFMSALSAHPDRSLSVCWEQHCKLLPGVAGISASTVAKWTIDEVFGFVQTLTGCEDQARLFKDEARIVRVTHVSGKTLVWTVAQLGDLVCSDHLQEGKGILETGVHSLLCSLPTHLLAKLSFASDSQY
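L3MBTL1 50 nM + b-AHA-H3(1-15)K9me1 75 nM, 30 min RT; compound added, 30 min RT; streptavidin donor/Ni-chelate acceptor beads 10 ug/mL each final, 30 min RT dark; AlphaScreen read.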
BAZ2B block: blocks human BAZ2B | 360,000 tested, 4.4% active | AID 504333 | Potency, µM (doses to about 114 µM), most hits filed as inhibitors | AlphaScreen BAZ2B-H3K14Ac peptide displacement | Q9UIF8; note: nearly all actives have a fitted effect of over 60% in size
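AlphaScreen displacement: compounds (up to 110uM) incubated 30 min at room temperature with a preformed 50 nM BAZ2B/50 nM biotinylated H3K14Ac peptide complex in PBS pH 7.4 with Tween-20. Donor and acceptor beads at 10 ug/mL final added, 20 min light-protected before reading.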
Sfp PPTase inh: blocks B. subtilis Sfp PPTase activity; AID 1490; 310,000 tested, 3.5% active; Potency, µM, actives largely listed as inhibitors; Q9F4F7; Biochemical Sfp PPTase activity, qHTS;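 note: the enzyme is Sfp with the accession as filed and its product quenches rhodamine fluorescence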
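Fluorescence-quenching assay with 15 nM Sfp, 5 uM rhodamine-CoA and 12.5 uM BHQ-2-labelled ybbR peptide in pH 7.6 Hepes/MgCl2 buffer. Enzyme was pre-incubated with compound for 15 min at room temperature. Rate was taken from the 30-min fluorescence change (525/598 nm).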
HP1b chromo inh: HP1-beta chromodomain-methylated histone interaction inhibition; P83916; Potency, µM (highest dose often 114 µM), usual class: inhibitors; AlphaScreen HP1-beta / biotin-H3K9me3 peptide binding; 390,000 tested, 0.56% active; note: nearly all actives have a fitted effect of over 70% in size
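AlphaScreen: HP1-beta (50 nM) preformed 30 min with biotin-H3(1-18)K9me3 peptide (50 nM) in PBS pH 7.4, 0.01% Tween-20. Compound added for 30 min at RT, then streptavidin donor/nickel chelate acceptor beads (10 ug/mL) for 30 min.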
G9a block: blocks human histone lysine methyltransferase G9a | G9a H3K9 monomethylation, AlphaScreen, 2 h | Potency, µM (titrated, usually from 102 µM), actives largely listed as inhibitors | 350,000 tested, 8.8% active | AID 504332; note: nearly all actives have a fitted effect of over 75% in size
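G9a (20 nM) was preincubated 15 min with compound, then reacted 2 h at room temperature with 500 nM biotin-H3K9 peptide and 20 µM SAM. Monomethyl-H3K9 detected by AlphaScreen using anti-H3K9me1 antibody.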
JMJD2A Tudor: blocks the human JMJD2A Tudor domain. Potency, µM (doses to about 114 µM), actives largely listed as inhibitors. AlphaScreen JMJD2A-Tudor / H3K4me3 peptide binding. AID 504339. O75164. 390,000 tested, 4.4% active; note: nearly all actives have a fitted effect of over 50% in size
Hits are given with their value; – = inactive; ? = inconclusive; · = no result shown; [ ] = dose if it differs, or a comment. Calls come from the whole dose curve; as a rule, active = well fitted curve in the direction sought with a large enough effect; inconclusive = small, poorly fitted or top-dose-only effect, or another doubt; inactive = no such curve, though single readings can be large; an effect the other way counts as inactive or inconclusive.

SMILES	L3MBTL1 inh	BAZ2B block	Sfp PPTase inh	HP1b chromo inh	G9a block	JMJD2A Tudor
N=C1/C(=C/c2ccco2)C(=O)N=C2SC(CC(=O)N3CCCC3)=NN12	·	?	–	–	40µM	79µM
CCOc1ccc(NC(=O)CCn2c(=O)c3cccn3c3cccnc32)cc1	·	–	·	–	–	–
CC(C)Nc1nc(NC(C)C)nc(C(N)=O)n1	·	50µM	–	–	–[12.7 µM]	–
O=C(CNc1cccc2ccccc12)N/N=C/c1cccc(Oc2ccccc2)c1	–	?	–	–	10µM	?
Cc1ccccc1NC(=O)/C(C#N)=C/c1ccc(Cl)cc1Cl	·	–	·	–	–	–
Cc1ccc(C)n1/N=C1/NC(=O)CS1	–	–	?	–	–	79.4µM
O=C(Nc1ccc2nc(SCC(=O)N3CCCC3)sc2c1)c1ccccc1F	·	–	·	–	–	–
CC(=O)Nc1ccc(N=Cc2c(O)ccc3ccccc23)cc1	–	–	–	–	1.8µM	–
Cc1c([N+](=O)[O-])cc(C(=O)Oc2cccc(C(=S)N3CCOCC3)c2)cc1[N+](=O)[O-]	–	?	–	–	16µM	–
CCOC(=O)c1c(CSc2nc(C)cc(C)c2C#N)n(C)c2cc(Br)c(OC(C)=O)cc12	–	–	–	–	–	–
Cn1cccc1/C=N/NC(=O)Cc1ccccc1	·	?	–	–	·	–
Cc1cccc(C(=O)Nc2cccc(C(=O)OCc3cc(=O)n4ccsc4n3)c2)c1	·	–	·	–	–	–
Cc1ccc(C(=O)CSc2ccc(-c3cccnc3)nn2)cc1	·	–	–	–	–	–
Cc1[nH]c2ccccc2c1C(c1ccccn1)N1CCCC1 (stereo unspecified)	–	–	–	–	45µM	–
CCCc1c(C(=O)Nc2ccc(C(F)(F)F)cc2)cnn1-c1ccccc1	–	–	–	–	–	–
Cc1cc(Cl)ccc1OCC(=O)OC(C)C(=O)NC(N)=O (stereo unspecified)	–	–	–	–	–	–
O=C(CSc1nc(=O)[nH]c2c1CCCC2)NCc1ccc(Cl)cc1	·	–	·	–	–	–
CCOc1ccc(C(=O)c2cn(CC(=O)Nc3cc(OC)cc(OC)c3)c3ccc(F)cc3c2=O)cc1	·	89µM	·	–	?	–
Fc1cccc(NCc2ccoc2)c1	–	–	–	–	40µM	–
Cc1ccc(-n2ncc3c(NC4CCCCC4)ncnc32)cc1C	·	–	·	–	–	–
Cc1noc(C)c1NC(=O)N(C)C[C@@H]1Oc2c(NC(=O)c3ccncc3)cccc2C(=O)N([C@H](C)CO)C[C@@H]1C	–	·	·	–	·	35µM
COc1ccc(CC(=O)NCCS(=O)(=O)N2CCN(c3ccccc3)CC2)cc1	–	–	·	–	45µM	–
O=C(O)c1csc(-c2ccccc2)n1	·	–	–	–	?	–[11.4 µM]
CCCCn1c(NCc2ccccn2)nc2ccccc21	–	·	56.2µM	–	?	–
O=C(Cc1ccccc1)N/N=C\c1ccc(Br)o1	–	–	–	–	–	–
SMILES	L3MBTL1 inh	BAZ2B block	Sfp PPTase inh	HP1b chromo inh	G9a block	JMJD2A Tudor
CCOC(=O)c1cc(-c2ccc(F)cc2)n(CCC(=O)Nc2nc3ccc(OC)cc3s2)c1C	·	?	·	–	–	56.2µM
O=C1SC(SC(=Nc2ccccc2)Nc2ccccc2)C(=O)N1c1ccccc1 (stereo unspecified)	–	?	–	?	45µM	?
O=C(NCc1ccco1)c1ccc(-c2ccccc2Cl)o1	–	?	–	–	56µM	–
COc1cc(C(=O)NC(=S)Nc2ccccc2[N+](=O)[O-])cc(OC)c1OC	–[11.4 µM]	?	79µM	?	?	28µM
Cc1c(-c2nnc(SCC(=O)Nc3ccccc3F)o2)nnn1-c1ccc(F)cc1	·	–	·	–	–	–
Cc1cccc(-n2nc(C)c(C(=O)Nc3cc(C)ccc3C)c2-n2cccc2)c1	·	–	·	–	–	–

From PubChem
